CCT chaperon mod – cytosolic chaperonin activity modulation; activity change, % (test concentration not listed), hits read low; 360,000 tested, 0.3% active; AID 651819; purified chaperonin ATPase assay, HTRF ADP detection, 30 min; in the data active = activity change below about -30%
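ATPase activity: ADP formed was measured by HTRF Transcreener (665/615 nm ratio) after 30 min at 37 deg C with 10 uM ATP. Compounds screened at one 76 uM concentration against 40 or 20 nM TRiC in Tris pH 7.4/KCl/MgCl2/DTT buffer.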
PLK1 PBD block – inhibitors of human PLK1 polo-box domain binding. Potency, µM, most hits filed as inhibitors. P53350. Plk1 PBD binding of FITC phosphopeptide, fluorescence polarization. AID 720504. 360,000 tested, 2.8% active; also: series mostly up to about 57 µM; nearly all actives have a fitted effect of over 65% in size
G9a block – inhibitors of human histone lysine methyltransferase G9a; Q96KQ7; G9a H3K9 monomethylation, AlphaScreen, 2 h; Potency, µM (doses to about 102 µM), hits mostly inhibitors; 350,000 tested, 8.8% active; also: nearly all actives have a fitted effect of over 75% in size
Target sequence (Q96KQ7 913-1193 limits assumed): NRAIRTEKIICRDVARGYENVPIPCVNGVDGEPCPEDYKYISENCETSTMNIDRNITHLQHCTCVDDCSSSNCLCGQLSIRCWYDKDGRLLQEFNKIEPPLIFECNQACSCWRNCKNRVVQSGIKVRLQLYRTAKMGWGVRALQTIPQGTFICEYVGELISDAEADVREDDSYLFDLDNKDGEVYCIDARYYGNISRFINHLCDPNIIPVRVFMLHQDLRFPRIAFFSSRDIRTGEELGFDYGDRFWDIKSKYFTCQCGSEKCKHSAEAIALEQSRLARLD
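Quantitative HTS format: methyltransferase activity on a biotin-tagged H3K9 peptide is measured by AlphaScreen, using a rabbit anti-monomethyl-H3K9 antibody with streptavidin donor and anti-IgG acceptor beads. Final levels are 20 nM enzyme, 500 nM peptide, 20 uM SAM; 2 h RT.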
Sfp inh – blocks B. subtilis Sfp PPTase activity | Q9F4F7 | 310,000 tested, 3.5% active | Potency, µM, usual class: inhibitors | AID 1490 | Biochemical Sfp PPTase activity, qHTS;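 also: the enzyme is Sfp with the accession as filed and its product quenches rhodamine fluorescence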
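After 15 min at room temperature with compound, 15 nM Sfp received 5 uM rhodamine-CoA plus 12.5 uM BHQ-2-ybbR (50 mM Hepes pH 7.6, 10 mM MgCl2). Rate came from the fluorescence difference over 30 min, ex 525/em 598 nm.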
MmCpn inh – inhibitors of Methanococcus maripaludis chaperonin TRiC (MmCpn) | purified Mm-Cpn ATPase, ADP Transcreener TR-FRET | Potency, µM (top dose mostly 76.9 µM), hits mostly inhibitors | 330,000 tested, 0.031% active; also: nearly all actives have a fitted effect of over 80% in size
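ATP (10 uM final) was added to archaeal chaperonin (25 nM final) after 10 min exposure to test compound at 37°C; after 30 min further incubation, ADP was detected by competitive TR-FRET.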
VDR inhibitor – inhibitors of human vitamin D receptor. VDR-SRC2-3 peptide fluorescence polarization, 2 h. 400,000 tested, 0.93% active. AID 504847. P11473. Potency, µM, usual class: inhibitors
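After 23 nl compound addition and a short centrifugation, plates sat for 2 hours at ambient temperature; polarization of fluorescence then indicated loss of VDR binding to peptide SRC2-3.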
Of the large screens only hits and unclear results are named; the others gave an inactive call. Most compounds without a hit are left out; they make up all but 10% or so of the library. Unless noted, calls follow the shape of the dose curve; as a rule, active = well fitted curve in the direction sought with a large enough effect; inconclusive = small, poorly fitted or top-dose-only effect, or another doubt; inactive = no such curve, though single readings can be large; an effect the other way counts as inactive or inconclusive.

O=C(Nc1ccc(C(=O)O)cc1)/C(=C\C=C\c1ccccc1)NC(=O)c1ccccc1Br	none (no result: G9a block)
Cc1nc(-c2ccc(C(=O)N3CCOCC3)cc2)cs1	none
Cc1ccc(Cl)c(NC(=O)COC(=O)CNS(=O)(=O)/C=C/c2ccccc2)c1Cl	G9a block inconclusive, Sfp inh 50.1µM
COc1ccc(CNC(=O)C2CCN(S(=O)(=O)Cc3ccccc3)CC2)cc1	none (no result: CCT chaperon mod, PLK1 PBD block, Sfp inh, MmCpn inh)
CN1CCN(C(=S)NC(=O)/C=C/c2ccccc2)CC1	G9a block 50µM
O=C(Nc1ccc(S(=O)(=O)Nc2ncccn2)cc1)c1cc(=O)c2ccccc2o1	none (no result: CCT chaperon mod, PLK1 PBD block, Sfp inh, MmCpn inh)
N#Cc1c(N(CCO)CCO)nc(N)c2c(N)nc3c(c12)CC(=O)N3Cc1cccs1	G9a block 45µM
C/C(=N\NC(=O)CC#N)C1COc2ccccc2O1 (stereo not drawn)	PLK1 PBD block 21.2µM, VDR inhibitor inconclusive
CC(=O)Nc1ccc(C(=O)NC2CCSc3ccccc32)cc1 (stereo not drawn)	G9a block 14.1µM
COc1ccc(C(=O)C2CCCN(Cc3c(O)cccc3OC)C2)cc1OC (stereo not drawn)	none
COc1cccc(-c2noc(Cn3nc(C)c([N+](=O)[O-])c3C)n2)c1	PLK1 PBD block 18.9µM, G9a block 39.8µM, Sfp inh 35.5µM
COc1ccc(-c2[nH]ncc2CN2CCCC(C(=O)c3cccc(OC)c3)C2)cc1 (stereo not drawn)	G9a block 45µM
Nc1c(C(=O)NCc2ccco2)c2nc3ccccc3nc2n1CCc1ccc(F)cc1	Sfp inh 25µM
Clc1ccc(-c2noc3ncnc(NCCc4ccccc4)c23)cc1	none (no result: CCT chaperon mod, PLK1 PBD block, Sfp inh, MmCpn inh)
CC(C(=O)Nc1ccccc1-c1ccccc1)N1CCN(Cc2ccccc2)CC1 (stereo not drawn)	PLK1 PBD block 17µM, VDR inhibitor inconclusive
Cc1ccc(Cn2c(SCC(C)C)nc3c2c(=O)[nH]c(=O)n3C)cc1	PLK1 PBD block 24µM, G9a block inconclusive, Sfp inh 35µM
COc1ccc(C(C)C)cc1S(=O)(=O)NCCc1c(C)[nH]c2ccc(C)cc12	G9a block inconclusive (no result: CCT chaperon mod, PLK1 PBD block, Sfp inh, MmCpn inh)
O=C(Nc1ccccc1)c1cc(-c2ccccc2Cl)no1	PLK1 PBD block 3.8µM, VDR inhibitor inconclusive
CCn1c2ccccc2c2nn(C)c(=N)nc21	none
COc1cccc(NC(=S)N(CCN(C)C)C(C)c2ccco2)c1 (stereo not drawn)	none
O=C(Nc1ccc(Cl)cc1)c1cccs1	none (no result: MmCpn inh)
Cn1cc(Br)c(C(=O)Nc2c(F)c(F)c(F)c(F)c2F)n1	none
CC(C)N1CCc2c(sc(NC(=O)CCc3ccccc3)c2C(N)=O)C1	G9a block 44.7µM
CCN1Cc2c(/C=C/c3ccccc3)nc3ccc(OC)cc3c2N(c2cccc(Cl)c2)C1	G9a block 12.6µM, MmCpn inh inconclusive
COc1ccc(/C=C2/C(=O)N(Cc3ccccc3)N=C2C)cc1	PLK1 PBD block inconclusive, VDR inhibitor inconclusive
Cc1ccc(S(=O)(=O)NC(=O)NC(C)(C)C)cc1	none
O=C(CCn1c(=O)c2cccn2c2cccnc21)N1CCN(c2ccccc2)CC1	none (no result: CCT chaperon mod, PLK1 PBD block, Sfp inh, MmCpn inh)
OC1CC(c2ccco2)NC2(CCCCC2)C1 (stereo not drawn)	G9a block 8.91µM
CC(NC(=O)C(C)N1CCN(Cc2ccccc2)CC1)c1ccccc1 (stereo not drawn)	none
CCc1ccc(C(=O)c2cn(CC(=O)Nc3ccc(C)c(C)c3)c3ccccc3c2=O)cc1	none (no result: CCT chaperon mod, PLK1 PBD block, Sfp inh, MmCpn inh)
CC(=O)NC1C(=O)N(CCc2ccccc2)c2ccccc21 (stereo not drawn)	G9a block inconclusive
CC1CCC2(CC1)NC(=O)N(CC(=O)Nc1nc(-c3ccc(F)cc3)cs1)C2=O (stereo not drawn)	G9a block 50µM
CCOCCCNC(=O)C1CCN(c2nc3ccc(C)cc3[nH]2)CC1	none (no result: CCT chaperon mod, PLK1 PBD block, Sfp inh, MmCpn inh)
COc1cc(C(=O)NC(C)c2ccc(-n3ccnc3)cc2)cc(OC)c1C (stereo not drawn)	G9a block 3.5µM
CCN(CC)c1ccc(/C=N/NC(=O)CNC(=O)C2COc3ccccc3O2)c(O)c1 (stereo not drawn)	G9a block 17.8µM
Cc1ccc(S(=O)(=O)c2[nH]c(-c3ccccc3)nc2SC(C)C(=O)O)cc1 (stereo not drawn)	none (no result: CCT chaperon mod, PLK1 PBD block, Sfp inh, MmCpn inh)
Cc1ccc(-c2nn(CC(=O)Nc3ccc4c(c3)nc3n4CCOC3)c(=O)c3ccccc23)cc1	G9a block 79.4µM
CNS(=O)(=O)c1cn(CC(=O)N2CCN(c3ccc(C)cc3C)CC2)cc1S(=O)(=O)NC	G9a block inconclusive (no result: CCT chaperon mod, PLK1 PBD block, Sfp inh, MmCpn inh)

Bioassay records (PubChem BioAssay)
